NPR1 antag – antagonists of human natriuretic peptide receptor Npr1 | HEK293 hNpr1 GloSensor cGMP, ANP-stimulated luminescence | 76,000 tested, 1.6% active | Potency, µM (highest dose often 46.3 µM), most hits filed as inhibitors | P16066; calls by dose curve; further: nearly all actives have a fitted effect of over 60% in size
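HEK293 cells stably expressing human Npr1 and cGMP GloSensor pGS-40F, loaded 2 h with 2% GloSensor reagent, given compound 30 min at room temperature. Luminescence read before and 20 min after 0.1 nM hNppA.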
FLuc inh-1 – Photinus pyralis luciferase inhibition; purified P. pyralis luciferase, luminescence, biochemical; Potency, µM (doses to about 115 µM), hits mostly inhibitors; 76,000 tested, 2.5% active; AID 1347043; further: nearly all actives have a fitted effect of over 65% in size
Target sequence (P08659 whole entry, looked up): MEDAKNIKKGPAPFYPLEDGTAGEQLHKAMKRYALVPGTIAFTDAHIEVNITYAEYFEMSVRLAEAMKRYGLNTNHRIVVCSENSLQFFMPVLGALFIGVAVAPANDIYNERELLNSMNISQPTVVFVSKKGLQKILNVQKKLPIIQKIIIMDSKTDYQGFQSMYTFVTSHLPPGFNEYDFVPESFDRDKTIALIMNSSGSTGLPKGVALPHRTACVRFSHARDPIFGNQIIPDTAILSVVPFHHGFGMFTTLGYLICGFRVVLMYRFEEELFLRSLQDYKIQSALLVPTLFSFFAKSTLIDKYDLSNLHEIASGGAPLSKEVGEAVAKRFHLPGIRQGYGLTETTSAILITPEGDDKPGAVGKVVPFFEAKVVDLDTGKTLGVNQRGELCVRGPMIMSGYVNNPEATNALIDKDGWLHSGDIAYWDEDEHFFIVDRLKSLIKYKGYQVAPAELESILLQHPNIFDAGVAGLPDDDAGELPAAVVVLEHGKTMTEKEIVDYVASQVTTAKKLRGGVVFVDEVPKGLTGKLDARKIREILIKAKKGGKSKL
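Purified 10nM P. pyralis luciferase with 10uM D-luciferin and 10uM ATP in 50mM Tris acetate pH 7.5, 10mM Mg acetate, 0.01% Tween-20, 0.05% BSA. qHTS titration; luminescence read by CCD imager.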
HEK293 tox – HEK 293 cell cytotoxicity; HEK 293 viability, ATP luminescence (CellTiter-Glo), 48-72 h; Potency, µM (titrated, usually from 115 µM), most hits filed as inhibitors; 94,000 tested, 6.6% active; further: nearly all actives have a fitted effect of over 60% in size
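HEK 293 seeded at 250 cells/well receive compound via pintool. After 48 or 72 hr at 37 degree Celsius, 5% CO2 and 95% humidity, CellTiter-Glo is dispensed and luminescence read following 10 min at room temperature.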
3T3 cytotox – NIH 3T3 cell cytotoxicity; NIH 3T3 viability, CellTiter-Glo ATP luminescence, 48-72 h; 94,000 tested, 4.3% active; Potency, µM (series often up to 96.7 µM), actives largely listed as inhibitors; further: nearly all actives have a fitted effect of over 55% in size
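Cytotoxicity was measured by CellTiter-Glo ATP luminescence after 48 or 72 h compound exposure at 37 °C. Mouse NIH 3T3 fibroblasts were seeded at 400 cells/well and dosed by 23 nL pin transfer.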
FLuc SDR no ATP – firefly luciferase binding stabilization, ATP absent. Potency, µM (titrated, usually from 32.7 µM), hits mostly activators. shares compounds with FLuc inh-1. 1,300 tested, 7.8% active. AID 1963318. Purified FLuc-C-HiBiT, Nano-Glo HiBiT luminescence, no ATP; further: nearly all actives have a fitted effect of over 55% in size
FLuc SDR ATP – stabilizes firefly luciferase with ATP present | 1,300 tested, 8.7% active | shares compounds with FLuc inh-1 | Potency, µM (titrated, usually from 32.7 µM), hits mostly activators | purified FLuc-C-HiBiT + ATP, HiBiT complementation luminescence;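 further: signal reports ligand binding via conformational change of the enzyme rather than luciferase catalysis; nearly all actives have a fitted effect of over 55% in size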
FLuc inh-2 – firefly luciferase enzyme inhibition; 1,300 tested, 42% active; shares compounds with FLuc inh-1; AID 1963320; purified FLuc-C-HiBiT enzyme, luciferin luminescence; Potency, µM (titrated, usually from 32.7 µM), most hits filed as inhibitors; further: nearly all actives have a fitted effect of over 70% in size
Large screens that a line does not name were inactive (follow-up assays come after a bar, where shown). Sampled rows, rich in hits. Any-hit rate of the full collection: about 11%. Unless noted, the call rests on the fitted dose curve; in most records, active means well fitted curve in the direction sought with a large enough effect; inconclusive means small, poorly fitted or top-dose-only effect, or another doubt; inactive means no such curve, though single readings can be large; an effect the other way counts as inactive or inconclusive.

O=C1c2cnc(-c3ccc(F)cc3F)nc2OCCN1CC1CC1	none (no result: NPR1 antag, FLuc inh-1, HEK293 tox, 3T3 cytotox) | FLuc SDR no ATP inactive | FLuc SDR ATP inconclusive | FLuc inh-2 inconclusive
COc1ccc(-c2cc3c(=O)n(CCNC(=O)Cc4cccs4)ccn3n2)cc1	FLuc inh-1 8.9µM, HEK293 tox inconclusive, 3T3 cytotox inconclusive | FLuc SDR no ATP inconclusive | FLuc SDR ATP inconclusive | FLuc inh-2 inconclusive
O=C(Nc1cnc(-c2ccccc2)nc1)C1CCCC1	NPR1 antag 10µM, FLuc inh-1 1µM, HEK293 tox inconclusive | FLuc SDR no ATP inconclusive | FLuc SDR ATP inconclusive | FLuc inh-2 2.5µM
COc1cccc(-c2noc(CCCc3nc(-c4cccnn4)no3)n2)c1	FLuc inh-1 inconclusive
CC1CCCCN1c1csc2ccc(F)cc2c1=O (stereo unspecified)	none (no result: NPR1 antag, FLuc inh-1, HEK293 tox, 3T3 cytotox) | FLuc SDR no ATP inactive | FLuc SDR ATP inactive | FLuc inh-2 8.8µM
CCNC(=O)C1C(c2cccc(NC(=O)c3ccc(C)cc3)c2)OC(=O)N1Cc1ccc(F)cc1 (stereo unspecified)	NPR1 antag 11µM, FLuc inh-1 2.2µM, HEK293 tox inconclusive, 3T3 cytotox inconclusive | FLuc SDR no ATP inactive | FLuc SDR ATP 1.6µM | FLuc inh-2 1.8µM
O=C1OCCN1CCNc1ccc(-c2nc(-c3ccccc3F)no2)cn1	NPR1 antag inconclusive, FLuc inh-1 5.6µM, HEK293 tox 45µM, 3T3 cytotox inconclusive | FLuc SDR no ATP inactive | FLuc SDR ATP inactive | FLuc inh-2 inconclusive
Cc1ccc(C2Cn3nnc(C(=O)N4CCC(C(=O)NCCc5cccs5)CC4)c3CO2)cc1 (stereo unspecified)	FLuc inh-1 10µM | FLuc SDR no ATP inactive | FLuc SDR ATP inconclusive | FLuc inh-2 inconclusive
COc1cccc(-c2noc(Nc3ccc(OC)c(OC)c3)n2)c1	NPR1 antag inconclusive, FLuc inh-1 2µM, HEK293 tox inconclusive, 3T3 cytotox inconclusive | FLuc SDR no ATP inconclusive | FLuc SDR ATP inactive | FLuc inh-2 3.94µM
CCc1ccc2oc(-c3cccc(NC(=O)c4cc5ccccc5o4)c3)nc2c1	none (no result: NPR1 antag, FLuc inh-1, HEK293 tox, 3T3 cytotox) | FLuc SDR no ATP inactive | FLuc SDR ATP inactive | FLuc inh-2 inconclusive
CCc1nccc(-c2c(-c3ccccc3)ncn2CCN2CCCCC2CO)n1 (stereo unspecified)	none
O=C1c2cnc(-c3ccc(F)cc3)nc2OCCN1CC1CC1	none (no result: NPR1 antag, FLuc inh-1, HEK293 tox, 3T3 cytotox) | FLuc SDR no ATP inconclusive | FLuc SDR ATP inconclusive | FLuc inh-2 14µM
CC1(Cc2ccc3c(c2)OCO3)CCCN(C(=O)N2CCOCC2)C1 (stereo unspecified)	none
O=C(Nc1cccc(-c2ccc(N3CCOCC3)nn2)c1)Nc1cccc(C(F)(F)F)c1	NPR1 antag 11µM, FLuc inh-1 1.8µM, HEK293 tox 28µM, 3T3 cytotox inconclusive | FLuc SDR no ATP inconclusive | FLuc SDR ATP inactive | FLuc inh-2 5µM
CCOc1ccc(C(=O)Nc2cc(-c3nc4cc(OC)ccc4o3)ccc2C)cc1[N+](=O)[O-]	none (no result: NPR1 antag, FLuc inh-1, HEK293 tox, 3T3 cytotox) | FLuc SDR no ATP inactive | FLuc SDR ATP inactive | FLuc inh-2 inconclusive
COc1cccc(CC(=O)NCCn2ccn3nc(-c4ccc(C)c(C)c4)cc3c2=O)c1	FLuc inh-1 13µM, HEK293 tox 79µM, 3T3 cytotox inconclusive | FLuc SDR no ATP inactive | FLuc SDR ATP inactive | FLuc inh-2 inconclusive
COc1cccc(-c2noc(Nc3ccc4c(c3)OCO4)n2)c1	NPR1 antag inconclusive, FLuc inh-1 2µM, HEK293 tox inconclusive, 3T3 cytotox inconclusive | FLuc SDR no ATP inactive | FLuc SDR ATP inconclusive | FLuc inh-2 6.24µM
CCCn1c(C)cnc1CC1CCN(C(=O)C2(c3ccc(OC)cc3)CC2)C1 (stereo unspecified)	FLuc inh-1 6.3µM, HEK293 tox 28µM | FLuc SDR no ATP inactive | FLuc SDR ATP inactive | FLuc inh-2 inactive
CC1CN(C(=O)C2CCN(c3nc(-c4ccccc4)nc4c3CCC4)CC2)CCN1 (stereo unspecified)	HEK293 tox inconclusive, 3T3 cytotox inconclusive
Cc1ccc(Cl)cc1-n1nnc(-c2nsc(NC(=O)c3ccccc3Cl)n2)c1C	none (no result: NPR1 antag, FLuc inh-1, HEK293 tox, 3T3 cytotox) | FLuc SDR no ATP inactive | FLuc SDR ATP inactive | FLuc inh-2 inactive
O=C(NCc1ccccc1Cl)C1CCN(C(=O)c2ncn3c2COC(c2ccc(F)cc2)C3)CC1 (stereo unspecified)	FLuc inh-1 inconclusive
O=C1Nc2ccc(C(=O)c3ccco3)cc2/C1=C/c1cc(Cl)c(O)c(Cl)c1	none (no result: NPR1 antag, FLuc inh-1, HEK293 tox, 3T3 cytotox) | FLuc SDR no ATP inactive | FLuc SDR ATP inactive | FLuc inh-2 11µM

Compound activity deposited in PubChem by National Center for Advancing Translational Sciences (NCATS).
